From PubChem BioAssay
TrxR1 substrate = is turned over as a substrate by rat TrxR1; O89049; purified TrxR1 substrate turnover, NADPH consumption readout; Potency, µM (titrated, usually from 114 µM); hit rate 0.01% among 390,000; AID 588456; further: nearly all actives have a fitted effect of over 50% in size
Target sequence (O89049 whole entry, looked up): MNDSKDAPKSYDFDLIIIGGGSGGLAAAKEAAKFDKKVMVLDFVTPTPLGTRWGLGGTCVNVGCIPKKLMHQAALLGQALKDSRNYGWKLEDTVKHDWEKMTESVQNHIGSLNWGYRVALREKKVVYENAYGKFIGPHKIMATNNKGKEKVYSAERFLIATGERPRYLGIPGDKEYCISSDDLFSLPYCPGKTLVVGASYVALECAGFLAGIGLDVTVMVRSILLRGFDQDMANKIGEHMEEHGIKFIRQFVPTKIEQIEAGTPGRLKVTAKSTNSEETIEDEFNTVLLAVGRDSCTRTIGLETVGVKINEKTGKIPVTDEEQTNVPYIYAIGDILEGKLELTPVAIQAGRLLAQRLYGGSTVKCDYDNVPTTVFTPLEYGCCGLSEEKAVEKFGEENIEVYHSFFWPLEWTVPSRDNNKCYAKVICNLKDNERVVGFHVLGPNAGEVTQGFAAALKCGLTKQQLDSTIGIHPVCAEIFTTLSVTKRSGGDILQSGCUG
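Rat TrxR1, dispensed at 90 nM, was prereduced with 400 uM NADPH (final) for 5 min at ~22 deg C, then incubated with compound 15 min before 400 uM selenite. A first-read NADPH fluorescence drop versus no-compound background flagged substrates.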
Eya2 phos inh = Eya2 (human) phosphatase inhibition; O00167; recombinant Eya2, OMFP fluorescence dephosphorylation (OMFP is methylfluorescein phosphate); Potency, µM (titrated, usually from 76.9 µM), actives largely listed as inhibitors; hit rate 0.006% among 330,000; AID 488837
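Eya2 (0.2 uM) preincubated 10 min at ambient with compound, then OMFP substrate added at 50 uM; 10 min reaction in 50 mM HEPES pH 7.5, 50 mM NaCl, 5 uM MgCl2, 0.05% BSA, 1 mM DTT. Fluorescence read at Ex 485/Em 525 nm.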
GALK inh = galactokinase (human) inhibition; P51570; Potency, µM (titrated, usually from 57.5 µM), usual class: inhibitors; hit rate 0.007% among 270,000; Purified GALK, Kinase-Glo residual ATP luminescence
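Human GALK (5 nM) with 35 uM ATP and 100 uM galactose in 20 mM HEPES pH 8.0, 5 mM MgCl2, 60 mM NaCl, 1 mM DTT, 0.01% BSA. After 1 h at room temperature, leftover ATP was read by Kinase-Glo Plus luminescence.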
rTrxR1 inhibitor = rat TrxR1 inhibition | recombinant rTrxR1, NADPH fluorescence consumption, selenite substrate | Potency, µM (highest dose often 114 µM), hits mostly inhibitors | hit rate 1% among 390,000 | AID 588453; further: nearly all actives have a fitted effect of over 65% in size
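Rat TrxR1 (90 nM in the dispensed reagent) was pre-reduced with 400 uM NADPH for 5 min at room temperature, then incubated with compound for 15 min. After 400 uM selenite was added, NADPH fluorescence (Ex 340/Em 450 nm) was followed for 8 min.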
Six1-Eya2 blk = blocks human Six1 binding to Eya2; Q15475+O00167; AlphaScreen GST-Six1/His-Eya2 binding, biochemical; hits give low values; activity change, % (test concentration not listed); hit rate 0.56% among 360,000; in the data active means activity change below about -65%; inconclusive means mostly about -30% to -63%
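GST-Six1 + His-Eya2 (5X stock: 250/500 nM); Tris pH 8.0, 300 mM NaCl, 0.05% BSA, 0.02% Tween 20; GSH donor/Ni acceptor beads; 1 h 37 °C dark; AlphaScreen readout.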
CtBP-E1A blk = blocks the CtBP interaction with E1A. AlphaScreen GST-E1A/His-CtBP binding, 1536-well; hits give low values. activity change, % (test concentration not listed). hit rate 0.49% among 340,000; in the data active means activity change below about -65%; inconclusive means mostly about -30% to -63%
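GST-E1A and His-tagged CtBP (125 nM each as 5X stock) were preincubated with pin-transferred compound for 2 h at 37 °C in the dark, then glutathione donor and nickel acceptor beads were added for 1 h before AlphaScreen reading.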
Hits are given with their value; [ ] = remark or other dose. The list is not random: actives were taken first. Their share in the collection is about 1.5%. Unless noted, the call rests on the fitted dose curve; in most records, active means well fitted curve in the direction sought with a large enough effect; inconclusive means small, poorly fitted or top-dose-only effect, or another doubt; inactive means no such curve, though single readings can be large; an effect the other way counts as inactive or inconclusive.

Cc1ccc(CS(=O)(=O)c2ncc(Cl)c(C(=O)Nc3nnc(C(C)C)s3)n2)cc1 was read as TrxR1 substrate inactive, Eya2 phos inh inactive, GALK inh inactive, rTrxR1 inhibitor 31.6µM, Six1-Eya2 blk inactive and CtBP-E1A blk inactive.
`O=C(Nc1nc(-c2ccncc2)cs1)c1ccco1` gave TrxR1 substrate inactive, Eya2 phos inh inactive, GALK inh inactive, rTrxR1 inhibitor inactive, Six1-Eya2 blk inactive and CtBP-E1A blk inactive.
Screening O=S(=O)(c1ccc(Br)cc1)N1CCN(c2nc(-c3cccs3)nc3ccccc23)CC1 returned TrxR1 substrate inactive and rTrxR1 inhibitor inactive.
`COc1ccc(-c2csc(-c3ccc(O)cc3)n2)cc1` gave TrxR1 substrate inactive, Eya2 phos inh inactive, GALK inh inactive, rTrxR1 inhibitor 56.2µM, Six1-Eya2 blk inactive and CtBP-E1A blk inactive.
COc1cc(OC)c2c(-c3ccccc3)cc(=O)oc2c1C(CCN1CCCC(C)C1)c1ccc(N(C)C)cc1 (stereo not given) was read as TrxR1 substrate inactive, Eya2 phos inh inactive, GALK inh inactive, rTrxR1 inhibitor inactive and Six1-Eya2 blk -67.
CCOc1ccc(NC(=O)Cn2c(=O)n(-c3ccccc3)c(=O)c3ccc(C(=O)NCc4ccc5c(c4)OCO5)cc32)cc1 was read as TrxR1 substrate inactive and rTrxR1 inhibitor inactive.
COc1ccc(Cn2c(=O)n(Cc3ccco3)c(=O)c3oc4ccccc4c32)cc1 was read as TrxR1 substrate inactive and rTrxR1 inhibitor inactive.
For COc1ccc(-c2cc3ccc(OC(C)C(=O)O)cc3oc2=O)cc1 (stereo not given) the results were TrxR1 substrate inactive, Eya2 phos inh inactive, GALK inh inactive, rTrxR1 inhibitor 71µM, Six1-Eya2 blk inactive and CtBP-E1A blk inactive.
`Cc1cccc(OCCOc2ccccc2C=C(C#N)C#N)c1` gave TrxR1 substrate inactive, Eya2 phos inh inactive, GALK inh inactive, rTrxR1 inhibitor 2.82µM, Six1-Eya2 blk inactive and CtBP-E1A blk inactive.
Screening COc1ccc(CNC(=O)c2oc3c(c2C)-c2nn(Cc4ccccc4Cl)cc2CC3)cc1 returned TrxR1 substrate inactive[11.4 µM] and rTrxR1 inhibitor inactive[11.4 µM].
Screening CCOc1ccc(S(=O)(=O)NCCc2csc3nc(-c4cccc(C)c4)nn23)cc1 returned TrxR1 substrate inactive and rTrxR1 inhibitor inactive.
Screening CCOc1ccc(/C=N/Nc2nc(C)cs2)c(O)c1 returned TrxR1 substrate inactive, Eya2 phos inh inactive, GALK inh inactive, rTrxR1 inhibitor inconclusive, Six1-Eya2 blk -68 and CtBP-E1A blk inconclusive.
`COc1ccc(NC(=O)C(C)n2nc(-c3cc(C)ccc3C)c3c(c2=O)CCCC3)cc1` (stereo not given) gave TrxR1 substrate inactive and rTrxR1 inhibitor inactive.
`O=C(COC(=O)c1cc(-c2ccco2)nc2ccccc12)NCc1ccccc1` gave TrxR1 substrate inactive, Eya2 phos inh inactive, GALK inh inactive, rTrxR1 inhibitor 45µM, Six1-Eya2 blk inactive and CtBP-E1A blk inactive.
COc1cc(NC(=O)CC2C(=O)OCCN2Cc2ccccc2)cc(OC)c1 (stereo not given) was read as TrxR1 substrate inactive and rTrxR1 inhibitor inactive.
CC1(C)Cc2c(C#N)c(N3CCN(C(=O)c4ccccc4)CC3)nc(-c3ccco3)c2CS1 was read as TrxR1 substrate inactive, Eya2 phos inh inactive, GALK inh inactive, rTrxR1 inhibitor 32µM, Six1-Eya2 blk inactive and CtBP-E1A blk inactive.
`CCOc1ccc(CCNC(=O)CSc2nnnn2-c2ccccc2)cc1OCC` gave TrxR1 substrate inactive and rTrxR1 inhibitor inactive.
Screening COC(=O)CSc1[nH]c2ccc(F)cc2c1[N+](=O)[O-] returned TrxR1 substrate inactive, Eya2 phos inh inactive, GALK inh inactive, rTrxR1 inhibitor 35.5µM and Six1-Eya2 blk inactive.
Screening CC1CCc2c(sc3nc(-c4cc5ccccc5oc4=O)nc(Cl)c23)C1 (stereo not given) returned TrxR1 substrate inactive and rTrxR1 inhibitor inactive.
Screening c1ccc2nccnc2c1 returned TrxR1 substrate inactive and rTrxR1 inhibitor inconclusive.
